Assay outcomes deposited in PubChem BioAssay by several laboratories.
An excerpt weighted towards active compounds, which were near 27% of everything screened.
Cav32 inh: blocks human Cav3.2 T-type calcium channel; Cav3.2-expressing cells, Fluo-4 calcium fluorescence FDSS; stronger effect = lower value; B-score at 10 µM; 100,000 compounds, 4% hits; AID 449739;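 active = single-dose well whose peak fluorescence ratio is a statistical outlier from its plate by either plate-standardised score or position-corrected B-score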
CYP2C19 activ: increases human CYP2C19 enzyme activity | P33261 | recombinant CYP2C19, luciferin-H EGE luminescence; stronger effect = higher value; 0 = fully inhibited enzyme, 1 = untreated enzyme | activation factor at 5 µM | 96,000 tested, under 10 active;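 active = activation factor of at least 2 at 5 µM in the primary screen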;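 also: 0 = wells with 2.5 mM tranylcypromine and 1 = vehicle-only wells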
Target sequence (P33261 whole entry, looked up): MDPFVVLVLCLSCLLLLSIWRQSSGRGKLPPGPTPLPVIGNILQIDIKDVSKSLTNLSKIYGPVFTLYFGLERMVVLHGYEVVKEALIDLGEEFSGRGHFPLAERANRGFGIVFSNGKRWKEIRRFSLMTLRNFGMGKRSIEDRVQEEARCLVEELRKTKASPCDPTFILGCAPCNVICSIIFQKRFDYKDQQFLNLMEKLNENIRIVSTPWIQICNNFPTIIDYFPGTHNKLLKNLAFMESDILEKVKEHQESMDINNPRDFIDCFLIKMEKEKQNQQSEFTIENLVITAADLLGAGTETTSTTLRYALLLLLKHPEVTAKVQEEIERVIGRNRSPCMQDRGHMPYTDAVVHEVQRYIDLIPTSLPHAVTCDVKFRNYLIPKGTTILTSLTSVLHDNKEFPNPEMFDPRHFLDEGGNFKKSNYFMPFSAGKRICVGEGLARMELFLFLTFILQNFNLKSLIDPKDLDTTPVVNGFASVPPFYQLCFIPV
CYP2C19 inhib: inhibitors of human CYP2C19 | inhibition, % at 5 µM | CYP2C19 Supersomes, luciferin-H EGE luminescence, 30 min | P33261 | AID 778 | 96,000 compounds, 21% hits;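 active = CYP2C19 inhibition above a set limit at 5 µM in the primary screen, cut at about 50% in these data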;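 also: plate controls were negative control wells for no effect and 2.5 mM tranylcypromine positive control for full effect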
CYP2C9 act: activators of human CYP2C9; recombinant CYP2C9, luciferin-H conversion, luminescence; stronger effect = higher value; factor 1 = untreated enzyme, 0 = blocked; activation factor at 5 µM; 96,000 compounds, 1.4% hits; AID 1024;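 active = activation factor of 2 or more for CYP2C9 at a 5 µM dose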;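 also: 0 = sulfaphenazole-blocked wells and 1 = vehicle-only wells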
CYP2C9 inhib: inhibitors of human CYP2C9; CYP2C9 Supersomes, luciferin-H conversion, luminescence; inhibition, % at 5 µM; 96,000 compounds, 20% hits; AID 777;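 active = blocking of liver enzyme CYP2C9 beyond about 50% at 5 µM, limit read from the data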
* = called active by the depositor; nt = no result shown.

SMILES | Cav32 inh | CYP2C19 activ | CYP2C19 inhib | CYP2C9 act | CYP2C9 inhib
CCOc1ccccc1OCCn1nnc2ccccc21 | 0.108 | 0.2 | 83.2* | 1.8 | -76.4
CC1(C)Cc2ccccc2-c2nnc(SCC(=O)N3CCN(c4ccccc4)CC3)n21 | -0.852 | 0.2 | 79.9* | 0.4 | 61.6*
COc1ccc(OC)c(NC(=O)c2cn(C)c(=O)c3cc(OC)c(OC)cc23)c1 | nt | 0.7 | 31.6 | 0.3 | 74.3*
CCOC(=O)N1CCN(c2cc(=O)n(-c3ccc(C)cc3)c(=O)[nH]2)CC1 | 0.205 | nt | nt | nt | nt
CCCC(=O)C1C(=O)CC(CC(C)SCC)CC1=O (stereo unspecified) | 0.971 | 0.8 | 16.3 | 0.7 | 28.5
Cc1csc2c(C#N)c(=O)c3c(n12)CCC3 | 1.14 | 0.8 | 16.5 | 0.9 | 9.9
Cc1nc(-c2ccccc2)sc1C(=O)CSc1ccc(Br)cc1 | nt | 0.9 | 13.4 | 0.1 | 85.1*
O=C(NC(NC(=S)Nc1ccccc1C(=O)O)C(Cl)(Cl)Cl)c1cccc([N+](=O)[O-])c1 (stereo unspecified) | -1.14 | 1 | -4.6 | 0.3 | 70.6*
CCCCCCSc1nnc(-c2cnn(-c3ccccc3)c2-n2cccc2)n1C | -8.94* | 0.5 | 47.2 | 0.4 | 61.0*
Cc1ccc(S(=O)(=O)Nc2ccccc2-c2ccccc2)cc1 | -5.75* | 0.4 | 57.5* | 0.5 | 48.7
COc1ccccc1N(C)S(=O)(=O)c1ccc(C(=O)NCC(C)C)cc1 | 0.0852 | 0.5 | 52.3* | 0.2 | 83.2*
COc1ccc(/C=C/C(=O)c2ccccc2O)cc1 | -0.672 | nt | nt | nt | nt
NC(=O)SCC(=O)Nc1ccc(Cl)cc1 | -4.01 | 0.6 | 36.3 | 0.5 | 51.4*
CCCCn1c(=N)n(CC(O)COc2ccc(C)cc2)c2ccccc21 (stereo unspecified) | -1.19 | 0.5 | 52.0* | 1 | 4.1
CC(C)CCOc1ccc(Cl)cc1CN1CCOCC1 | nt | 0.4 | 55.9* | 0.7 | 34.7
CCc1ccc(OCCNC(=O)c2cccs2)cc1 | -5.93* | 0.6 | 37.9 | 0.3 | 74.5*
COc1ccc2nc(SCC(=O)Nc3ccc(S(=O)(=O)N4CCCC4)cc3)c(C#N)cc2c1 | -0.92 | 0.8 | 21.6 | 0.1 | 91.1*
Cc1ccc(NC(=O)Cn2cccc2)cc1Cl | 0.000235 | 0.5 | 52.3* | 1 | 4.4
CCOC(=O)c1cc2occc2n1Cc1ccc(F)cc1 | -0.0921 | 1 | -0.1 | 0.8 | 20.2
C(=N\c1nccs1)/Nc1nccs1 | -0.341 | 0.9 | 5.0 | 0.9 | 12.2
COC(=O)c1ccccc1NC(=O)C1CCN(C(=O)c2cc(OC)c(OC)c(OC)c2)CC1 | 0.695 | 0.8 | 18.5 | 0.1 | 91.1*
COc1ccc(CN2C(=O)CCC2(C)C(=O)NC2CCCCCC2)cc1 (stereo unspecified) | nt | 1 | 3.0 | 1 | -4.2
Clc1ccccc1CN(Cc1ccccc1)C(c1cccs1)c1nnnn1C1CCCC1 (stereo unspecified) | -0.663 | 0.9 | 10.2 | 0.8 | 19.3
CCOc1ccc(-n2c(SCC(=O)Nc3ccc4c(c3)OCCO4)nc3c(c2=O)SCC3)cc1 | -0.0823 | 0.2 | 77.1* | 0.4 | 62.9*
COc1ccccc1CNC(=O)c1ccccc1OC | -0.409 | 0.2 | 76.6* | 3.8* | -283.7
SMILES | Cav32 inh | CYP2C19 activ | CYP2C19 inhib | CYP2C9 act | CYP2C9 inhib
COc1ccc(-c2noc(CN(C)S(=O)(=O)c3ccccc3)n2)cc1OC | 0.0681 | nt | nt | nt | nt
CCCNC(=O)CS(=O)Cc1nc(-c2ccccc2C)oc1C (stereo unspecified) | -0.0437 | 0.9 | 7.7 | 1 | 0.2
CC(=O)/C(=N/Nc1ccccc1)N1CCOCC1 | 1.25 | 0.8 | 15.8 | 1.1 | -5.9
Cn1ncc(C#N)c1NC(=O)c1cc(-c2ccccc2Cl)on1 | 0.358 | 1 | -0.8 | 0.8 | 18.7
CCOC(=O)c1c(N)sc(C(=O)N2CCCCCC2)c1C | 0.569 | 0.2 | 80.8* | 0.7 | 33.7
O=C(c1ccco1)N1c2ccccc2Sc2ccccc21 | -4.66* | nt | nt | nt | nt
CCOC(=O)c1cnc(=O)[nH]c1C | 0.429 | 1.1 | -9.0 | 1 | -3.3
CCOC(=O)c1oc2ccccc2c1CSc1nnnn1-c1ccc(OC)cc1 | -1.2 | 0.8 | 15.8 | 0.9 | 13.4
Cc1cc(N)n(-c2ncnc3scc(-c4ccccc4)c23)n1 | nt | 0.9 | 9.8 | 0.8 | 16.6
CCCCn1nnnc1SCC(=O)Nc1ccc(F)cc1 | 2.09 | 0 | 97.3* | 0.3 | 71.2*
